Source: PubChem BioAssay (Tox21)
“And” between values parts separate entries of the source, which are not always exact repeats. Equal values may be shown once. Results filed as inconclusive are left out. Where a call stands in place of a potency, no number is given. More than one record can exist for a structure, and the calls need not agree. The source made the active and inactive calls. Unless noted, calls follow the shape of the dose curve; as a rule, active = well fitted curve in the direction sought with a large enough effect in the repeat runs; inconclusive = weak or mixed curves; inactive = no such curve, though single readings can be large; an effect the other way counts as inactive or inconclusive.

Experiments:
[1] = qHTS assay to identify small molecule antagonists of the estrogen related receptor (ERR) signaling pathway from Tox21 library - cell viability counter screen (AID 1224834); also: nearly all actives have a fitted effect of over 30% in size
In short: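 Multiplexed viability counter screen in ERR cells: 17.5 h compound exposure at 37 C, CellTiter-Fluor added, 30 min at 37 C/5% CO2, fluorescence read.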

[2] = molecular target: Luciferin 4-monooxygenase (Photinus pyralis) (UniProt P08659); assay: qHTS assay to identify small molecule inhibitors of firefly luciferase (AID 1224835); also: nearly all actives have a fitted effect of over 25% in size
Luciferin 4-monooxygenase (Photinus pyralis), sequence (P08659 whole entry, looked up): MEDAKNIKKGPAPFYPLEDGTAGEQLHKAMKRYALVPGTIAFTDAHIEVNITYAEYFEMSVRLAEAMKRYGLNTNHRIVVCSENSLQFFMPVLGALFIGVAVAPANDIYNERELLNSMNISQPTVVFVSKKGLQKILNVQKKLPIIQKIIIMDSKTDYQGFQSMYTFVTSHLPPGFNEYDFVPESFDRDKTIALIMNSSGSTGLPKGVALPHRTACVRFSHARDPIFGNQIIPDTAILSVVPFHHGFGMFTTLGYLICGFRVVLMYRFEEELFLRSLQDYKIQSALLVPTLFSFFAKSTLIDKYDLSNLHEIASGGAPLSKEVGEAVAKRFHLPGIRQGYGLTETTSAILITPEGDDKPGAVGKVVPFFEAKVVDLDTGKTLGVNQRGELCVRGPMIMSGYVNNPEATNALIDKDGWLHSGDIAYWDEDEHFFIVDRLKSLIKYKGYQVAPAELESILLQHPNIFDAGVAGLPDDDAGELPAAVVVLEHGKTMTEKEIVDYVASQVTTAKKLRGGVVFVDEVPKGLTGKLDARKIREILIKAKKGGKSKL
In short: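 Biochemical qHTS: compounds run as interplate titrations against purified firefly enzyme, with D-luciferin and ATP each at its KM concentration. Light output recorded by CCD imaging.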

[3] = qHTS assay to identify small molecule agonists of the constitutive androstane receptor (CAR) signaling pathway - cell viability counter screen (AID 1224836); also: nearly all actives have a fitted effect of over 45% in size
In short: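 Multiplexed viability check: HepG2-CYP2B6-hCAR cells, 15-point compound dosing, 0.75 uM PK11195 final, 23 h at 37 C, CellTiter-Fluor fluorescence.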

[4] = qHTS assay to identify small molecule antagonists of the constitutive androstane receptor (CAR) signaling pathway - cell viability counter screen (AID 1224837); also: nearly all actives have a fitted effect of over 45% in size
In short: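 Read-out: CellTiter-Fluor fluorescence after 23 hr at 37 C/5% CO2. Cells: HepG2 double-stable for hCAR and CYP2B6-2.2kb. Compounds tested at 15 concentrations in the presence of CITCO, final concentration 50 nM.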

[5] = molecular target: Nuclear receptor subfamily 1 group I member 3 (Homo sapiens) (UniProt Q14994); assay: qHTS assay to identify small molecule antagonists of the constitutive androstane receptor (CAR) signaling pathway (AID 1224838);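 also: HepG2 cells stably expressing hCAR with CYP2B6 luciferase reporter stimulated by CITCO; nearly all actives have a fitted effect of over 40% in size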
Nuclear receptor subfamily 1 group I member 3 (Homo sapiens), sequence (Q14994 whole entry, looked up): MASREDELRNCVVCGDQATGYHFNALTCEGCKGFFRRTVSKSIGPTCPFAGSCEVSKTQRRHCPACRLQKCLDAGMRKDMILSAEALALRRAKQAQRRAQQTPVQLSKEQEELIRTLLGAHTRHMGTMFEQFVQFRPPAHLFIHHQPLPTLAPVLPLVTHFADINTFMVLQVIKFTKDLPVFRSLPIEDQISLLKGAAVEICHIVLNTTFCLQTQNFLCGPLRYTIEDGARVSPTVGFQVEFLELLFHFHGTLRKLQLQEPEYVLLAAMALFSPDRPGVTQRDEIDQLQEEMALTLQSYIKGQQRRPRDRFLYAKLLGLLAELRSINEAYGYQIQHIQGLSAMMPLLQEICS
In short: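 Read-out: ONE-Glo luciferase luminescence after 30 min at room temperature. HepG2-CYP2B6-hCAR double-stable cells, compounds in 15-point titration plus 50 nM CITCO final, 24 h at 37 C/5% CO2.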

[6] = molecular target: Nuclear receptor subfamily 1 group I member 3 (Homo sapiens) (UniProt Q14994); assay: qHTS assay to identify small molecule agonists of the constitutive androstane receptor (CAR) signaling pathway (AID 1224839); also: nearly all actives have a fitted effect of over 15% in size
In short: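 Using human hepatoma HepG2 cells engineered with hCAR and a CYP2B6-2.2kb reporter, 15-concentration compound series were incubated 24 h alongside PK11195 at 0.75 uM final, with luminescence quantified afterwards.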

[7] = qHTS assay to identify small molecule antagonists of the estrogen related receptor signaling pathway with the pleiotropic PPARgamma coactivator (PGC) from Tox21 10K library - cell viability counter screen (AID 1224840; active = well fitted cell-killing curve with a large enough effect in the repeat runs, not every such curve was filed as active; also: nearly all actives have a fitted effect of over 40% in size)
In short: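 Fluorescence read-out of CellTiter-Fluor viability reagent, added after cells had been exposed to compound in DMSO for 17.5 h at 37 C; 30 min development at 37 C/5% CO2. Cells: PGC/ERR line, 2,000/well.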

[8] = qHTS assay to identify small molecule antagonists of the estrogen related receptor signaling pathway with the pleiotropic PPARgamma coactivator (PGC) from Tox21 10K library (AID 1224841; call rule not given here; also: actives are mostly falling curves and most rising ones were filed inactive; nearly all actives have a fitted effect of over 50% in size)
In short: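 Luminescence read-out (One-Glo luciferase reagent, 30 min at room temperature) from PGC/ERR cells exposed to DMSO-dissolved test compounds for 18 h at 37 C; cells, 2,000 per well, had been preincubated 6 h before compound transfer.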

[9] = qHTS assay to identify small molecule agonists of the estrogen related receptor signaling pathway with the pleiotropic PPARgamma coactivator (PGC) from Tox21 10K library (AID 1224842); also: nearly all actives have a fitted effect of over 15% in size
In short: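 PGC/ERR reporter cell line, 2,000 cells per well, incubated 6 h at 37 C before 23 nL compound in DMSO was added. After 18 h at 37 C, One-Glo luminescence read following 30 min at room temperature.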
Potency is read from the fitted curve at half-maximal effect.

SMILES | Potency [1] | Potency [2] | Potency [3] | Potency [4] | Potency [5] | Potency [6] | Potency [7] | Potency [8] | Potency [9]
CCC(C)(C)OC | inactive | inactive | inactive | inactive | inactive | inactive | inactive | inactive | inactive
C=C1c2cccc(O)c2C(O)=C2C(=O)[C@]3(O)C(O)=C(C(N)=O)C(=O)[C@@H](N(C)C)[C@@H]3[C@@H](O)[C@H]12 | inactive | inactive | inactive | inactive | inactive | inactive | inactive | inactive | inactive
Cc1ccccc1N=C(N)Nc1ccccc1C | inactive | inactive | inactive | inactive | inactive | inactive | inactive | inactive | inactive
C[C@@H]1CC(=O)NN=C1c1ccc(NN=C(C#N)C#N)cc1 | 18.8 µM (active) and 13.3 µM (active) | 5.49 µM (active) and 9.77 µM (active) | 11.9 µM (active) | 11.9 µM (active) | 21.1 µM (active) | inactive | 26.6 µM (active) and 23.7 µM (active) | 4.73 µM (active) | inactive
CC(CCC(=O)O)C(=O)O (stereo not drawn) | inactive | inactive | inactive | inactive | inactive | inactive | inactive | inactive | inactive
CCCCCCC(C)(C)C(=O)O | inactive | inactive | inactive | inactive | inactive | inactive | inactive | – | inactive
CCCCCCNC(=O)n1cc(F)c(=O)[nH]c1=O | inactive | inactive | inactive | inactive | 2.11 µM (active) | inactive | inactive | inactive | inactive
CCC(C)COC(=O)CC(C)C (stereo not drawn) | inactive | inactive | inactive | inactive | inactive | inactive | inactive | – | –
OCCOCC#CCOCCO | inactive | inactive | inactive | inactive | inactive | inactive | inactive | – | –
O=C1CCCCCCCCCCOCCCCO1 | inactive | inactive | inactive | inactive | inactive | inactive | inactive | – | –
CC(CO)CO | inactive | inactive | inactive | inactive | inactive | inactive | inactive | – | inactive
COc1ncnc(NS(=O)(=O)c2ccc(N)cc2)c1OC | inactive | inactive | inactive | inactive | inactive | inactive | inactive | – | inactive
CN1CCCN=C1COC(=O)C(O)(c1ccccc1)C1CCCCC1 (stereo not drawn) | inactive | inactive | inactive | inactive | inactive | inactive | inactive | inactive | inactive
CC(C)=CC(=O)C=C(C)C | inactive | inactive | inactive | inactive | inactive | inactive | inactive | – | inactive
O=C(O)c1ccc(OCCCOc2ccc(C(=O)O)cc2)cc1 | inactive | inactive | inactive | inactive | inactive | inactive | inactive | inactive | inactive
Cc1cc2c(OCC(CNC(C)(C)C)OC(=O)c3ccccc3)cccc2[nH]1 (stereo not drawn) | inactive | inactive | inactive | inactive | inactive | inactive | inactive | – | –
C[C@]12CC[C@@H]3c4ccc(O)cc4CC[C@H]3[C@@H]1CC[C@@H]2OC(=O)CCC1CCCC1 | 61.1 µM (active) and inactive | inactive | inactive | inactive | inactive | 15.4 µM (active) | 61.1 µM (active) and inactive | – | inactive
C[C@@]12CCC[C@H]1[C@@H]1CC[C@H]3C[C@@H](O)CC[C@]3(C)[C@H]1CC2 | inactive | inactive | inactive | inactive | inactive | inactive | inactive | – | inactive
O=c1cc(-c2ccccc2)oc2ccc3ccccc3c12 | inactive | 0.0356 µM (active) | inactive | inactive | inactive | 4.86 µM (active) | inactive | inactive | 0.243 µM (active)
CC(C)C[C@H](NC(=O)[C@H](CCc1ccccc1)NC(=O)CN1CCOCC1)C(=O)N[C@@H](Cc1ccccc1)C(=O)N[C@@H](CC(C)C)C(=O)[C@@]1(C)CO1 | 133 nM (active) | inactive | 0.376 µM (active) | 0.422 µM (active) | 0.119 µM (active) | inactive | 3.35 µM (active) | 0.0841 µM (active) | inactive
CC(=O)Nc1ccc(C)cc1C | inactive | inactive | inactive | inactive | inactive | inactive | inactive | – | inactive
O=C1c2ccccc2C(=O)C1c1ccc(Br)cc1 | inactive | 3.47 µM (active) | inactive | inactive | inactive | 29.8 µM (active) | inactive | inactive | 13.3 µM (active)
CC1(C)[C@H](C(=O)O)N2C(=O)C[C@H]2S1(=O)=O | inactive | inactive | inactive | inactive | inactive | inactive | inactive | – | inactive
Cc1ccc(OC(=O)c2ccccc2O)cc1 | inactive | 6.33 µM (active) | inactive | inactive | inactive | inactive | inactive | inactive | –
CCCCN(CCN(CCCC)C(=O)N1CCOCC1)C(=O)N1CCOCC1 | inactive | inactive | inactive | inactive | inactive | inactive | inactive | – | –
N#[N+]c1ccc2c(S(=O)(=O)[O-])cccc2c1O | inactive | 44.8 µM (active) | inactive | inactive | inactive | inactive | inactive | inactive | inactive
O=C(O)CCCCCCCCCCCBr | inactive | 56.6 µM (active) | inactive | inactive | inactive | inactive | inactive | inactive | inactive
CCC1NC(=O)c2cc(S(N)(=O)=O)c(Cl)cc2N1 (stereo not drawn) | inactive | inactive | inactive | inactive | inactive | – | inactive | – | –
CN1CCCC(n2nc(Cc3ccc(Cl)cc3)c3ccccc3c2=O)CC1 (stereo not drawn) | 29800 nM (active) | inactive | 23.7 µM (active) | 16.8 µM (active) | – | inactive | inactive | inactive | inactive
